Screening data (PubChem)
The entries come from a sample that favours hits as a whole.
NS1 inh = inhibitors of influenza NS1 protein function. AID 2326. Potency, µM (top dose mostly 46.1 µM), inactives show top-dose activity, positive = more growth. 270,000 compounds, 0.4% hits; calls by dose curve; further: actives are rising curves; nearly all actives have a fitted effect of over 50% in size
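Growth recovery, yeast-based: influenza A NS1 expressed in S. cerevisiae causes slow growth, and suppressors are detected by OD600. The parent strain without NS1 is used as positive control.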
Cruzain inh noDet = blocks cruzain activity in detergent-free assay | P25779 | purified cruzain, Z-FR-AMC fluorescence, no detergent | Potency, µM, inactives show max response, negative = inhibition, hits mostly inhibitors | 200,000 compounds, 2.3% hits;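 further: plate controls were enzyme without inhibitor for no effect and buffer without enzyme for full effect; nearly all actives have a fitted effect of over 40% in size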
Target sequence (P25779 123-467 limits assumed): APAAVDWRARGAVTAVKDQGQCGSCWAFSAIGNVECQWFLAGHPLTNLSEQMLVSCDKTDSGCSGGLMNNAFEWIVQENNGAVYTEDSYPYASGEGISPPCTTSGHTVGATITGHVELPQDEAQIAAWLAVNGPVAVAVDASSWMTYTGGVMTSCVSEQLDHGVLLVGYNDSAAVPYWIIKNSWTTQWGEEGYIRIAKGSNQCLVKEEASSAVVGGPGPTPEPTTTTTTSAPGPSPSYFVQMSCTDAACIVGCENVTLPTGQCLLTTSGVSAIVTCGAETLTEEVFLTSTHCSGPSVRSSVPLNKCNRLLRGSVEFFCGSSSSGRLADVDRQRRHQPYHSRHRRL
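Purified cruzain at 1.5 nM, pre-incubated 15 min with compound at room temperature in 100 mM sodium acetate pH 5.5, 5 mM DTT, 0.00005% Triton X-100. Reaction started with 2 uM Z-FR-AMC; AMC fluorescence increase over 60 s gives rate.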
Cruzain Triton = blocks cruzain activity in presence of Triton detergent; purified cruzain, Z-FR-AMC fluorescence, 0.01% Triton; Potency, µM, inactives show max response, negative = inhibition, actives largely listed as inhibitors; AID 1478; P25779; 200,000 compounds, 0.43% hits;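 further: plate controls were neutral wells for no effect and buffer without enzyme for full effect; nearly all actives have a fitted effect of over 40% in size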
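Steps: dispense cruzain (1.5 nM final) in acetate buffer pH 5.5 with DTT and 0.01% Triton X-100; pin-transfer compounds; incubate 15 min RT; add Z-FR-AMC (2 uM final); read fluorescence every 30 s, using the 60 s intensity change.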
Numbers without * were called inactive; u = inconclusive; x = no result given; ! = not active in a repeat. Unless noted, the call rests on the fitted dose curve; in most records, active means well fitted curve in the direction sought with a large enough effect; inconclusive means small, poorly fitted or top-dose-only effect, or another doubt; inactive means no such curve, though single readings can be large; an effect the other way counts as inactive or inconclusive. Potency means the concentration at half of the fitted maximal effect.

SMILES | NS1 inh | Cruzain inh noDet | Cruzain Triton
Nc1cccc(N)c1 | x | u | 11µM*
Cc1nc(SCC(=O)Nc2ccc3c(c2)OCO3)c(C#N)c2c1CCCC2 | 1% | -9% | -1%
COc1ccc(-c2noc(CSc3nc4sc(C)c(C)c4c(=O)n3-c3ccccc3)n2)cc1 | 6% | 7.9µM* | -3%
COc1ccc(NC(=O)CCC2CCCC2)cc1OC | -49% | 2% | 1%
CC(C)=CCNc1ncnc2c1c(C#N)cn2[C@H]1O[C@@H](CO)[C@@H](O)[C@@H]1O | -3% | 1% | 4%
COc1ccc(NC(=O)c2ccc3ccccc3c2)cc1 | 5% | x | x
COc1ccc(NCc2cc3cc4c(cc3n(CC(=O)Nc3cc(C)ccc3C)c2=O)OCCO4)cc1 | x | -17% | -3%
COc1c(C2=CC(=O)N(C)C2=O)c2c(n1C)C(=O)c1ccccc1C2=O | x | -14% | 7%
Cn1c(CCNC(=O)c2ccc(F)cc2)nc2ccccc21 | -9% | 2.5µM* | 11µM*
CCOc1ccc(-c2nc(SCC(=O)Nc3ccc(C)c(C)c3)n3[nH]c(=O)cc3n2)cc1 | x | 6% | 2%
O=c1cc(-c2ccccc2)c2ccc3c(c2o1)CN(Cc1ccccc1)CO3 | x | u | -25%
COc1ccc(CN2C(=O)Cc3c2nc(N)c2c(N)nc(N4CCCCC4)c(C#N)c32)cc1 | 18% | 6.3µM* | -9%
COc1ccccc1NS(=O)(=O)c1cc(NC(=O)c2cccs2)ccc1N1CCCCC1 | u | 10µM* | -3%
COc1ccc(OC)c(-n2c(C)cc(C=O)c2C)c1 | -2% | x | x
O=C(c1ccc(F)cc1)n1nc(-c2cccnc2)nc1NCc1ccc(F)cc1 | x | -17% | -7%
NC(=S)N/N=C/c1ccccc1 | 3% | 3% | -18%
COc1cccc(C2C3=C(N=c4s/c(=C\c5cccc(O)c5)c(=O)n42)c2ccccc2CC3)c1OC (stereo not given) | u | 10µM* | 0%
NC(=NCc1ccccc1)NC(=O)c1nc(Cl)c(N)nc1N | -9% | 14µM*! | -13%
CCc1ccc2c(c1)c(=O)c(C(=O)c1ccccc1)cn2CC(=O)Nc1ccc(C)c(Cl)c1 | x | -4% | -1%
CCCCN1C(=O)c2[nH]nc(-c3ccccc3O)c2C1c1ccc(OCc2ccccc2)cc1 (stereo not given) | x | u | -2%
COCCCNC(=O)c1ccc(Cn2c(=O)c3ccccc3n(Cc3c(C)cc(C)cc3C)c2=O)cc1 | x | -4% | -2%
O=C(NCc1ccc2c(c1)OCO2)C1CCN(S(=O)(=O)N2CCCCC2)CC1 | -14% | -1% | -3%
Cc1cccc(N2C(=O)/C(=C\c3ccc(OC(F)F)cc3)c3ccccc3C2=O)c1 | -7% | -23% | -8%
CCOc1cc(/C=N/NC(N)=O)cc(Br)c1OCC(=O)Nc1ccccc1C | 8% | u | -8%
COCCn1c(=O)c(CCc2ccccc2)nc2cnc(Nc3cccc(OC)c3)nc21 | x | 1% | 3%
SMILES | NS1 inh | Cruzain inh noDet | Cruzain Triton
Cc1cc(=O)[nH]c(N/N=C/c2c[nH]c3ccccc23)n1 | 7% | x | x
Oc1ccc2ccccc2c1/C=N/Nc1nnc(-c2ncc[nH]2)c2ccccc12 | -228% | 25µM* | -14%
COc1cccc([C@@H]2Oc3ccc(Br)cc3C(=O)[C@H]2OC(=O)NS(=O)(=O)c2ccc(F)cc2)c1 | x | -5% | 0%
CCOc1ccc(CNC(=O)CCC(=O)N2CC3CCCN3c3ccccc32)cc1 (stereo not given) | x | 3% | -3%
COc1cc2c(cc1OC)C(c1c[nH]c3ccccc13)NCC2 (stereo not given) | x | 3% | -3%
COc1ccccc1NC(=O)c1sc2ncn(Cc3cccc4ccccc34)c(=O)c2c1C | 6% | 7.9µM* | 13%
O=P1(O)Oc2c(c(-c3ccccc3)cc3ccc4ccccc4c23)-c2c(-c3ccccc3)cc3ccc4ccccc4c3c2O1 | x | -4% | 25µM*
Cc1sc(NC(=O)CN(C)C2CCCCC2)nc1-c1ccc2c(c1)CCN2S(=O)(=O)c1ccccc1 | 24% | 32µM* | -5%
COc1ccc(-c2cc(-c3ccccc3)c(C#N)c(=S)[nH]2)cc1 | 4% | x | x
CC(=O)OCCC(C)CCC=C(C)C (stereo not given) | x | -8% | 0%
CC(C)=C[C@H]1[C@@H](C(=O)Oc2ccccc2C(C)C)C1(C)C | 0% | -5% | 3%
COc1ccc(-n2c(=O)c(-c3ccccc3)nc3cnc(N4CCN(C)CC4)nc32)cc1 | x | -2% | 0%
Cc1c(C(=O)NCCc2ccccc2)cccc1-n1cnc2cccnc21 | x | -7% | 0%
CC(C)c1ccc(NC(=O)C2(C)Cc3ccccc3C(=O)O2)cc1 (stereo not given) | x | -7% | -6%
O=C(COC(=O)CNC(=O)c1sc2ccccc2c1Cl)Nc1c(Cl)cc(Cl)cc1Cl | 16% | u | 25µM*
COCCNC(=O)CSc1nc2cc3c(cc2c(=O)n1Cc1ccc(C(=O)NCCc2ccc(OC)c(OC)c2)cc1)OCO3 | x | 2% | 1%
CN(C)S(=O)(=O)c1cccc(NC(=S)N/N=C/C(c2ccccc2)c2ccccc2)c1 | 18% | 32µM* | -5%
Cc1ccc(C(=O)O)cc1NC(=S)NC(=O)Cc1ccccc1 | 0% | -6% | 4%
COc1cc2c(cc1O)[C@@H](c1cc(O)c(O)c(OC)c1)[C@@](O)(C(=O)O)[C@@H](CO)[C@@H]2O | 0% | -3% | 3%
CCNC(=O)CSc1ncnc2sccc12 | 8% | -9% | -3%
O=C(Nc1nc(-c2ccc3ccccc3c2)cs1)C1CCN(S(=O)(=O)c2cccs2)CC1 | 21% | 3.2µM* | -2%
CCOC(=O)CSc1nc2c([nH]c3ccccc32)c(=O)n1-c1ccc(OC)cc1 | x | -1% | 1%
N#Cc1ccc(Oc2nc(C#N)cc(-c3ccccc3)n2)cc1 | 7% | -23% | 14µM*
[N-]=[N+]=CC(=O)CC[C@H](N)C(=O)O | -1% | -4% | 1%
COc1ccc2c(c1)c(=O)c(S(=O)(=O)c1ccccc1)cn2CC(=O)Nc1ccc(C)c(Cl)c1 | x | 20µM* | -5%
SMILES | NS1 inh | Cruzain inh noDet | Cruzain Triton
CCc1ccc2c(c1)C(c1ccc([N+](=O)[O-])cc1)=NNC(c1ccc(Br)cc1)=N2 | 8% | 10µM* | -4%
Nc1nc(=O)c2[nH]cnc2n1O | 0% | 3% | 1%
CC(C)c1ccc(Nc2nc3ccc(C(=O)c4ccccc4)cc3n3cnnc23)cc1 | x | 27% | -2%
CC(CCC(=O)O)C1CCC2C3C(=O)CC4CC(=O)CC[C@@]4(C)C3CC(=O)[C@]12C (stereo not given in full) | x | 0% | 2%
COc1ccc(-n2nc3c(c2NC(=O)c2cc4ccccc4oc2=O)CS(=O)(=O)C3)cc1 | 6.3µM* | x | x
COc1ccc(CNC(=O)c2ccc3c(c2)N(Cc2ccccc2F)C(=O)c2ccccc2S3(=O)=O)cc1 | x | 25µM* | -1%
COC(=O)c1ccc(NC(=O)CCc2c(C)nn(-c3ccc(N4CCOCC4)nn3)c2C)cc1 | x | -2% | -2%
CCCn1c(C(C)Nc2nc(-c3ccc(C)cc3)cs2)nc2cc(Cl)c(Cl)cc21 (stereo not given) | 17% | x | x
CC1=C(C(=O)c2ccccc2)C(c2cn(-c3ccccc3)nc2-c2ccc(Cl)cc2)NC(=S)N1 (stereo not given) | 23% | 10µM* | 3%
Cc1cccc(C)c1Nc1oc(-c2ccccc2)nc1-c1ccccc1F | x | -6% | 2%
Cc1cc(-c2ccc(S(=O)(=O)N3CCN(c4ccc(Cl)cc4)CC3)s2)on1 | x | -1% | -1%
Cc1ccc(SCc2nc(-c3ccc(C(=O)NCC(C)c4ccccc4)cc3)oc2C)cc1 (stereo not given) | x | u | -7%
O=C(Nc1nnc(-c2cccnc2)s1)c1cccs1 | -33% | x | x
COc1ccc(S(=O)(=O)Nc2cc3c(cc2NCc2ccccc2)n(C)c(=O)n3C)cc1OC | x | u | -7%
COc1cccc(NC(=O)Cn2c(=O)n(Cc3ccc(C(=O)NCc4ccc(C)cc4)cc3)c(=O)c3ccccc32)c1 | x | 13µM* | -1%
